Measurements taken from the supplement of paper PMC3334620.
In all, about 33,000 sequences were measured (“E-score (-0.5 to 0.5)”: median about -0.01, highest 2% from about 0.26 on). The list comes from a sample in which the highest values are over-represented; it also holds similar and randomly drawn sequences.

target: Ste12 (UniProt P13574); test: PBM E-score (8-mer binding enrichment) (E-score (-0.5 to 0.5)); higher = stronger / more preferred TF binding; conditions: protein concentration: 200 nM; construct: GST-DNA-binding domain
Experimental: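 Universal 'all 10-mer' protein binding microarrays (Agilent AMADID 015681) probed with GST-tagged S. cerevisiae TFs (full-length or DBD) made by in vitro transcription/translation (PURExpress), about 100-200 nM. Bound TF was detected with fluorescent anti-GST. Each ungapped 8-mer (which stands for itself and its reverse complement) is scored by the PBM enrichment score (E-score), a modified Wilcoxon-Mann-Whitney statistic from -0.5 to +0.5, computed with the Universal PBM Analysis Suite. Scale: above 0.35 generally sequence-specific binding.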

UniProt P13574, sequence (P13574 whole entry, the tested form may be a part): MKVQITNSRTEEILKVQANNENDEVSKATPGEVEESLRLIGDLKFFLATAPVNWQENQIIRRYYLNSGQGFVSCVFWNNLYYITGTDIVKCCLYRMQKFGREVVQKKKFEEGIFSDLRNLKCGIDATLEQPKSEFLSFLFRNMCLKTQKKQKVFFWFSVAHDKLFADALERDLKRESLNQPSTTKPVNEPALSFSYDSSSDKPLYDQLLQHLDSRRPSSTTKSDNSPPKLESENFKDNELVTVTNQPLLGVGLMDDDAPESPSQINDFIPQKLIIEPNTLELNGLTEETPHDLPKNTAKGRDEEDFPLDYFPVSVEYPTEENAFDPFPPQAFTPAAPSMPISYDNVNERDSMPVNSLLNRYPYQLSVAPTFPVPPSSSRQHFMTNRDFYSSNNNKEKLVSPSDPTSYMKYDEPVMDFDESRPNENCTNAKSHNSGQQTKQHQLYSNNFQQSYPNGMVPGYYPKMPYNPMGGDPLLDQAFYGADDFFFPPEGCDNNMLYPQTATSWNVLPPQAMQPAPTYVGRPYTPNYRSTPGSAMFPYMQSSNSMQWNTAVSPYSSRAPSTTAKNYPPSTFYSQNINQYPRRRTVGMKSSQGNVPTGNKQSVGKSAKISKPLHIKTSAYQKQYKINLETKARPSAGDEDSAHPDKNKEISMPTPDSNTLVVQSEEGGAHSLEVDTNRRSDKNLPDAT

Point of comparison: TTATATAA, “PBM E-score” value 0.176. Against it:
- AACGGTGA — lower, -0.122
- ATTGCCCC — lower, 0.0929
- GGCGAGGA — lower, -0.178
- AATGGCCT — lower, -0.00519
- CAACATAA — higher, 0.189
- TAACATAA — higher, 0.275
- AAACATTA — higher, 0.207
- ACATACAG — lower, 0.0443
- ACATACAC — lower, 0.0702
- AAACATAA — higher, 0.306
- GAACATAA — lower, 0.148
- ACATACAT — higher, 0.263
- ACACATAA — higher, 0.19
- GCTCGCCA — lower, -0.0532
- ATTTGCGG — lower, 0.148
- ACCGTGCT — lower, -0.08
- AGTGCAAA — lower, 0.101
- GAGGGGAA — lower, 0.0394
- AAACAAGC — higher, 0.202
- ATACGATC — lower, 0.157
- AACAATTG — lower, -0.0846
- AACAATTC — lower, 0.124
- AACAATAC — lower, 0.0824
- ATCAATTC — lower, 0.0349
- ATCAATTG — lower, 0.154
- ATCAATTA — higher, 0.289
- AACAATAA — higher, 0.301
- AACAATTA — higher, 0.297
- AACAATAG — lower, 0.0913
- GCGGTTTA — lower, 0.13
- CTTGAGAC — lower, 0.158
- ATCACTAC — lower, -0.117
- CTAGATTA — lower, -0.0366
- TCCAAAGA — lower, 0.0392
- AGAAGAGC — lower, -0.161
- CCCGGCCG — lower, -0.239
- ACTGAGCC — lower, -0.00502
- TTATAAAA — higher, 0.268
- GTATATAC — lower, -0.207
- ATATAAAG — lower, 0.171
- CTATATAC — lower, 0.162
- ATATATAA — higher, 0.273
- CTATATAA — lower, 0.174
- ATATAAAT — higher, 0.279
- TCATAAAA — higher, 0.231
- ATATATAC — higher, 0.271
- ATATAAAC — lower, 0.161
- GTATAAAA — higher, 0.241
- CCGATTTA — higher, 0.199
- AGCATCTG — lower, -0.159
- AGTGACAG — lower, -0.057
- ACTAGTCC — lower, -0.104
- AGCAAACG — lower, -0.0967
- GTAGCTAC — lower, -0.201
- CTCCAGAA — lower, -0.152
- AGGTTTAG — lower, 0.0936
- AAGCCGGC — lower, 0.0834
- GCTTGACA — lower, 0.0364
- ACATCGAA — lower, 0.0463
- CGTCGCGC — lower, 0.00057
- GCAACAAC — lower, -0.0707
- CCGCTAAG — lower, 0.109
- ACATAAAA — lower, 0.17
- CTATAAAA — higher, 0.235
- ATATAAAA — higher, 0.307
- ACCCGCGG — the same, 0.176
- TCTGAAGA — lower, -0.149
- GACTCTGC — lower, -0.0845
- GGCAAGAA — lower, 0.0412
- GAAAAAAC — lower, 0.174
- GGCAAAAC — lower, 0.133
- ATAAAAGA — lower, 0.0538
- GGAAAACA — higher, 0.177
- ATAAAAGG — lower, 0.0863
- GGAAAAAA — higher, 0.309
- GAAAAAAA — higher, 0.369
- GAGAAAAA — lower, 0.147
- GGAAAAGA — lower, 0.05
- GGCAAAAA — higher, 0.346
- ATAAAAAG — higher, 0.315
- CCATGGCG — lower, -0.0357
- GCTTACTA — lower, 0.00559
- AGCCTCTG — lower, -0.135
- CAGTTAGC — lower, -0.218
- GGAAAACC — lower, 0.0776
- GGAAATAA — higher, 0.284
